Drawing on PubChem BioAssay AID652154 (Broad Institute, 2013), this text covers inhibition for 70 molecules.

The campaign covered roughly 360,000 compounds. About 4,200 (1.2%) were called active. Many of the other results were omitted from the sample, so actives are more common in it than they were. A number with no mark means an inactive call.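 The calls were made as follows: active = mean replicate inhibition at least 60% with every replicate also reaching 60%; inconclusive = only one of the two criteria is met; inactive = mean below 60% and not all replicates reaching 60%.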

Usually inhibition stands for the change of the read-out against control, counted positive when it falls.

This experiment can be described thus: PAX8 transcriptional activity inhibition in RMG-I – RMG-I cells, luciferase, single concentration, primary screen (AID 652154).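 Also: luciferase light reporting Pax8 driven TPO promoter activity; plate controls were median of neutral control wells for no effect and mitoxantrone controls for full effect.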 To be noted: RMG-I TPO-luciferase reporter, SteadyGlo, 24 h; at 12.6 µM; stronger effect = higher value.
For the molecule `O=C(C[C@H]1C[C@H]2c3cc(NC(=O)C4CCC4)ccc3O[C@H]2[C@@H](CO)O1)NCc1ccc(Cl)cc1`, the inhibition is -5.09%. The figure for `COc1ccc(CN(C)C[C@@H]2OCCCC[C@H](C)Oc3ccc(NS(=O)(=O)c4ccc(F)cc4)cc3C(=O)N([C@H](C)CO)C[C@H]2C)cc1` is -1.69%; for `C[C@@H]1CN([C@H](C)CO)C(=O)c2cc(NC(=O)CCCN(C)C)ccc2O[C@@H](C)CCCCO[C@H]1CN(C)CC1CCCCC1` it is -3.49%; for `COc1ccccc1-n1cn[nH]c1=S` it is 8.11%. In the case of `C[C@@H]1CCCCO[C@H](CN(C)S(=O)(=O)c2cn(C)cn2)[C@@H](C)CN([C@@H](C)CO)C(=O)c2cc(NC(=O)c3ccncc3)ccc2O1`, the inhibition was -1.88%. The figure for `Cc1cc(=O)c2ccc(NC(=O)c3ccccc3)cc2[nH]1` is -7.38%; for `CC(C)NC(=O)N1C[C@@H]2[C@H](c3ccccc31)[C@H](CO)N2C(=O)c1ccccn1` it is -13.7%. The figure for `O=C(NC(Cc1c[nH]c2ccccc12)C(=O)N/N=C/c1ccc(Br)cc1)c1cccs1` (stereo not given) is -2.62%. The figure for `C=CCC[C@@H](Cc1ccc(F)cc1)C(=O)OC[C@H](Cc1c[nH]c2ccccc12)NC(=O)[C@@H](CC=C)CC(=O)N(CCO)Cc1ccccc1` is 75.3% (active). For the molecule `COCC(=O)Nc1ccc2c(c1)C(=O)N(C)C[C@H](OC)[C@@H](C)CN(CC1CC1)[C@@H](C)CO2`, the inhibition is -3.11%. In the case of `CN(C)C(=O)c1cccc(-c2cnc3c(NC=O)cc(-c4ccc(F)cc4)cn23)c1`, the inhibition was 33.9%. For the molecule `C[C@@H]1CN([C@H](C)CO)C(=O)c2cccc(NC(=O)c3nc4ccccc4s3)c2O[C@@H]1CN(C)C`, the inhibition is -13.2%. Regarding `CC(=O)NC[C@H]1[C@H](c2ccc(C3=CCCCC3)cc2)[C@@H](CO)N1C(=O)NC(C)C`, the inhibition was -0.865%. The figure for `C[C@H](CO)N1C[C@H](C)[C@@H](CN(C)Cc2ccc(C(F)(F)F)cc2)OCc2ccccc2-c2c(n(C)c3ccccc23)C1=O` is 24%; for `C/C=C/c1ccc([C@@H]2[C@H](CO)N(CC3CCCC3)C23CN(C(=O)CC)C3)cc1` it is 18.8%; for `COc1ccc(CNC(=O)COC(=O)C(CCSC)N2C(=O)c3ccccc3C2=O)cc1` (stereo not given) it is -2%. The figure for `COc1ccc(S(=O)(=O)Nc2ccc3c(c2)C(=O)N([C@@H](C)CO)C[C@H](C)[C@H](CN(C)S(=O)(=O)c2ccc(F)cc2)OCCCC[C@@H](C)O3)cc1` is 34%; for `OC[C@@H]1CN(Cc2ccc(-c3ccccc3)cc2)C[C@H](n2cnc3c(NC4CCCC4)ncnc32)O1` it is 64.7% (active); for `Cn1cnc(S(=O)(=O)N2C[C@@H](O)COC[C@@H]3O[C@H](CC(=O)NCc4ccc(F)cc4)CC[C@H]32)c1` it is -3.38%.

For the molecule `C[C@@H]1CN([C@H](C)CO)C(=O)c2cc(NC(=O)Nc3ccccc3)ccc2O[C@@H](C)CCCCO[C@@H]1CN(C)Cc1ccncc1`, the inhibition is 6.95%. The figure for `O=C(Nc1ccccc1)Nc1ccc2c(c1)[C@@H]1C[C@@H](CC(=O)N3CCCCC3)O[C@H](CO)[C@@H]1O2` is -0.47%; for `COc1cccc(C(=O)Nc2nnc(S(=O)(=O)N(C)c3ccccc3)s2)c1` it is 2.52%; for `Cc1ccc(NC(=O)Cn2nnc(C(=O)NCc3ccco3)c2N)c(C)c1` it is 8.75%.

`COc1cc(OC)cc(C(=O)N[C@H](C(=O)NNC(=O)c2ccc(Br)cc2)C(C)C)c1`: the inhibition is 18.6%.

`COc1ccc(S(=O)(=O)Nc2cccc3c2O[C@@H](CN(C)C(=O)Nc2ccccc2)[C@@H](C)CN([C@H](C)CO)C3=O)cc1`: the inhibition is 11%. The figure for `CC(=O)Nc1cccc(NC(=O)c2ccc3c(c2)CCN3S(C)(=O)=O)c1` is -7.18%. `COc1ccc(CN(C)C[C@H]2OCCCC[C@@H](C)Oc3ccc(NC(=O)Nc4cccc5ccccc45)cc3C(=O)N([C@H](C)CO)C[C@@H]2C)cc1`: the inhibition was 14.2%. Take `O=c1cc(O)c(-c2cccc(C(F)(F)F)c2)c(Cl)[nH]1`: the inhibition is 4.02%. As for `C[C@H](CO)N1C[C@H](C)[C@@H](CN(C)S(=O)(=O)c2ccc([N+](=O)[O-])cc2)OCc2ccccc2-c2c(n(C)c3ccccc23)C1=O`, the figure is 16.1%; as for `COc1ccc2c3c(n(C)c2c1)[C@@H](CO)N(Cc1ccncc1)CC31CN(C(=O)C2CCC2)C1`, 7.29%; as for `CCC(=O)N1C[C@@H](C)[C@@H](OC)CN(C)C(=O)c2ccc(NC(=O)C3CCCCC3)cc2OC[C@@H]1C`, -13.2%. The figure for `COc1ccc(-c2csc3ncnc(N4CCN(S(=O)(=O)c5ccccc5C#N)CC4)c23)cc1` is 9.25%; for `Cc1ccc(S(=O)(=O)Nc2cccc3c2O[C@H](CN(C)CC2CCCCC2)[C@H](C)CN([C@H](C)CO)C3=O)cc1` it is -4.8%; for `Cc1ccccc1OS(=O)(=O)c1cccc([N+](=O)[O-])c1` it is -23.3%. The figure for `COc1ccc(NC(=O)N(C)C[C@@H]2Oc3ccc(NC(=O)CCCN(C)C)cc3CC(=O)N([C@H](C)CO)C[C@H]2C)cc1` is 2.7%; for `CN(O)C(=S)c1ccccc1` it is 82% (active); for `COc1ccc(NC(=O)N(C)C[C@H]2OCCCC[C@@H](C)Oc3ccc(NS(=O)(=O)c4ccc(F)cc4)cc3C(=O)N([C@@H](C)CO)C[C@@H]2C)cc1` it is 1.37%.

As to `COc1cc(SC)ccc1C(=O)Nc1nc(C)cs1`, the inhibition is 72.7% (active).

`C[C@@H]1CN([C@@H](C)CO)C(=O)c2cccc(NC(=O)CCCCCC(=O)Nc3ccccc3N)c2O[C@H]1CN(C)C(=O)Nc1ccccc1`: the inhibition was -12.6%. As for `Cc1ccccc1S(=O)(=O)N1[C@@H](C#N)[C@H](c2ccccc2)[C@@H]1CO`, the figure is -4.36%.

Regarding `COc1ccc(NC(=O)Nc2ccc3c(c2)C(=O)N([C@H](C)CO)C[C@H](C)[C@@H](CN(C)C(=O)NC2CCCCC2)OCCCC[C@@H](C)O3)cc1`, the inhibition is 19.9%. Regarding `C[C@H](O)C#Cc1ccc2c(c1)O[C@H](CN(C)C)[C@@H](C)CN([C@H](C)CO)S2(=O)=O`, the inhibition was -9.29%. The figure for `O=C(NCCc1ccccc1)c1cccc(NC(=O)c2ccccc2)c1` is -77.4%; for `CCCC(O)(CCC)C(=O)NN(C(=O)CCl)c1cccc(C)c1` it is 76.1% (active). The figure for `CN(C)C(=O)C[C@@H]1CC[C@@H](NC(=O)NC2CCCC2)[C@@H](CO)O1` is -11%.

As to `COc1ccccc1NC(=O)N1CCCCN2[C@@H](CO)[C@@H](c3ccc(C#Cc4ccccc4)cc3)[C@@H]2C1`, the inhibition is 109% (active). In the case of `C[C@H](CO)N1C[C@H](C)[C@@H](CN(C)CC2CCCCC2)Oc2ccc(NC(=O)Cn3cnnn3)cc2CC1=O`, the inhibition was -19.1%. The figure for `O=C(Nc1cc(F)ccc1F)N[C@H]1CC[C@@H](CCn2cc(C3CCCC3)nn2)O[C@@H]1CO` is 5.81%. For `COc1cc2c(cc1OC)CN(C(=O)c1ccc(S(=O)(=O)N3CCCCCC3)cc1)CC2`, the inhibition was 11.3%. As for `Cc1ccc(C)c(N2CCN(C(=O)CCCn3c(=O)c4cccn4c4cccnc43)CC2)c1`, the figure is 13.6%; as for `CN(Cc1cccs1)C(=O)CN1C(=O)c2ccccc2S1(=O)=O`, -105%; as for `O=C(NC1=CC(=O)c2ccccc2C1=O)c1ccccc1`, 99.2% (active). Regarding `O=C(C1CCCC1)N1CCCCN2[C@@H](CO)[C@H](c3ccc(-c4cccc(F)c4)cc3)[C@@H]2C1`, the inhibition was 6.9%.

For `C[C@@H]1CCCCO[C@@H](CN(C)C(=O)Nc2ccc(C(F)(F)F)cc2)[C@H](C)CN([C@H](C)CO)C(=O)c2cc(NC(=O)c3ccccc3)ccc2O1`, the inhibition is -6.62%.

For `CCC(=O)Nc1ccc2c(c1)OC[C@@H](C)N(Cc1ccccc1OC)C[C@H](C)[C@H](OC)CN(C)C2=O`, the inhibition was -6.79%. Turning to `CCC(=O)N(C)C[C@H]1[C@H](c2ccc(C3=CCCCC3)cc2)[C@@H](CO)N1C(C)=O`, the inhibition is -0.343%. As for `C[C@@H]1CCCCO[C@H](CN(C)C(=O)NC2CCCCC2)[C@H](C)CN([C@@H](C)CO)C(=O)c2cc(NC(=O)Nc3ccc(F)cc3)ccc2O1`, the figure is 52.5%. The figure for `COc1ccc2c3c(n(C)c2c1)[C@@H](CO)N(Cc1ccncc1)CC31CN(C(=O)C2CCCCC2)C1` is -15.5%. As for `COCC#Cc1ccc2c(c1)O[C@H](CN(C)Cc1ccc3c(c1)OCO3)[C@H](C)CN([C@H](C)CO)S2(=O)=O`, the figure is 0.398%; as for `COc1ccc2nc3n(c(=O)c2c1)-c1ccc(Cl)cc1C(=O)NC3Cc1ccccc1` (stereo not given), 82.6% (active).

Consider `Cc1cccc(NC(=O)c2ccc([N+](=O)[O-])o2)c1`, for which the inhibition was 86.2% (active). The figure for `COC(=O)[C@@]1(Cc2ccc(OC)cc2)[C@H]2c3cc(C(=O)N4CCCC4)n(Cc4ccc(OC(F)(F)F)cc4)c3C[C@H]2CN1C(=O)c1ccccc1` is 77% (active). The figure for `CCC1Oc2ccccc2N(CC(=O)NCCCN2CCN(CC)CC2)C1=O` (stereo not given) is 5.58%; for `COc1ccc(NC(=O)Nc2ccc3c(c2)C(=O)N([C@H](C)CO)C[C@H](C)[C@H](CN(C)S(=O)(=O)c2ccc(Cl)cc2)OCCCC[C@H](C)O3)cc1` it is 26.6%. As for `CC(=O)N1[C@H](CNC(=O)CN(C)C)[C@H](c2ccc(C3=CCCC3)cc2)[C@@H]1CO`, the figure is 10.8%.

On to `C[C@@H]1CN([C@H](C)CO)C(=O)c2cccc(NS(=O)(=O)c3ccc(F)cc3)c2O[C@H]1CN(C)Cc1ccc(Oc2ccccc2)cc1`, for which the inhibition is 16.4%. The figure for `O=C(Nc1ccc2c(c1)OCO2)N[C@@H]1CC[C@H](CC(=O)N2CCN(c3ccccc3)CC2)O[C@@H]1CO` is -5.75%; for `Cc1cccc(-n2ncc(Cl)c(Cl)c2=O)c1` it is 99.9% (active); for `Cc1cccc(C)c1NC(=O)CCS(=O)(=O)c1cccc2nsnc12` it is 15.3%. The figure for `CCN1[C@@H]2c3cccc(=O)n3C[C@H]1[C@H](CO)[C@H]2C(=O)NC1Cc2ccccc2C1` is -4.92%.
